PubChem BioAssay AID1159580 (chemical genetic matrix, 2015)
About 2,000 (36%) of roughly 5,500 compounds were called active. Roughly 18% stayed inconclusive and do not appear here. No stated cut-off is given here; in the data, active means normalized growth mostly below about 0.91 (no sharp cut-off); inconclusive means no clear call, values can overlap the other calls; inactive means mostly above about 0.92. This is one part of the list.

Test: chemical genetic growth profiling, strain panel (AID 1159580);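 further: tested at 20 µM; growth read once vehicle control cultures reached saturation at 30 °C; 1 = growth at the plate median or of vehicle wells; lower values mean less growth of the strain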
Details: growth OD

Measured: normalized growth

CC(C)(C)OC(=O)N1CCC(C(N)=O)CC1
inactive: S. cerevisiae deletion strains, locus YAL013W, strain DEP1, active compounds read low 0.997 | S. cerevisiae deletion strains, locus YBR229C, strain ROT2, active compounds read low 1.01 | S. cerevisiae deletion strains, locus YCL061C, strain MRC1, active compounds read low 1.02 | S. cerevisiae deletion strains, locus YDL101C, strain DUN1, active compounds read low 1.01 | S. cerevisiae deletion strains, locus YDR150W, strain NUM1, active compounds read low 1.01 | S. cerevisiae deletion strains, locus YEL061C, strain CIN8, active compounds read low 1.01 | S. cerevisiae deletion strains, locus YGR078C, strain PAC10, active compounds read low 1.01 | S. cerevisiae deletion strains, locus YHR030C, strain SLT2, active compounds read low 1.08 | S. cerevisiae deletion strains, locus YHR087W, strain rtc3, active compounds read low 1.01 | S. cerevisiae deletion strains, locus YJR043C, strain POL32, active compounds read low 1.01 | S. cerevisiae deletion strains, locus YJR075W, strain HOC1, active compounds read low 1.01 | S. cerevisiae deletion strains, locus YLR039C, strain RIC1, active compounds read low 1.04 | S. cerevisiae deletion strains, locus YLR058C, strain SHM2 (second series), active compounds read low 1.01 | S. cerevisiae deletion strains, locus YLR085C, strain ARP6, active compounds read low 1.02 | S. cerevisiae deletion strains, locus YLR262C, strain YPT6, active compounds read low 1.07 | S. cerevisiae deletion strains, locus YML094W, strain GIM5, active compounds read low 1.03 | S. cerevisiae deletion strains, locus YMR219W, strain ESC1, active compounds read low 1.01 | S. cerevisiae deletion strains, locus YMR263W, strain SAP30, active compounds read low 1.02 | S. cerevisiae deletion strains, locus YMR307W, strain GAS1, active compounds read low 1.04 | S. cerevisiae deletion strains, locus YNL153C, strain GIM3, active compounds read low 1.01 | S. cerevisiae deletion strains, locus YNL298W, strain CLA4 (second series), active compounds read low 1.03 | S. cerevisiae deletion strains, locus YNL322C, strain KRE1, active compounds read low 1.02 | S. cerevisiae deletion strains, locus YNR030W, strain Alg12, active compounds read low 1.03 | S. cerevisiae deletion strains, locus YPL055C, strain LGE1, active compounds read low 1.01 | S. cerevisiae deletion strains, locus YPL241C, strain CIN2, active compounds read low 1.03 | S. cerevisiae deletion strains, locus YPR135W, strain CTF4, active compounds read low 0.974 | S. cerevisiae strains, strain wild type, active compounds read low 1.02
